Experimental data taken from PubChem BioAssay.

Columns and labels:
[1] = biological target: Tumor necrosis factor receptor superfamily member 10B (Homo sapiens) (UniProt O14763); assay: caspase-8 TRAIL sensitization, hit retest, confirmation, cell-based, NB7+caspase-8, with/without TRAIL, luminescence panel (AID 651596); details: NB7 neuroblastoma + caspase-8, TRAIL sensitization, luminescence viability, with TRAIL, mean of runs, at 10 µM, stronger effect = higher value
[2] = as above; details: NB7 neuroblastoma + caspase-8, without TRAIL, luminescence viability, without TRAIL, mean of runs, at 10 µM

Sequence of Tumor necrosis factor receptor superfamily member 10B (Homo sapiens) (O14763 whole entry, looked up): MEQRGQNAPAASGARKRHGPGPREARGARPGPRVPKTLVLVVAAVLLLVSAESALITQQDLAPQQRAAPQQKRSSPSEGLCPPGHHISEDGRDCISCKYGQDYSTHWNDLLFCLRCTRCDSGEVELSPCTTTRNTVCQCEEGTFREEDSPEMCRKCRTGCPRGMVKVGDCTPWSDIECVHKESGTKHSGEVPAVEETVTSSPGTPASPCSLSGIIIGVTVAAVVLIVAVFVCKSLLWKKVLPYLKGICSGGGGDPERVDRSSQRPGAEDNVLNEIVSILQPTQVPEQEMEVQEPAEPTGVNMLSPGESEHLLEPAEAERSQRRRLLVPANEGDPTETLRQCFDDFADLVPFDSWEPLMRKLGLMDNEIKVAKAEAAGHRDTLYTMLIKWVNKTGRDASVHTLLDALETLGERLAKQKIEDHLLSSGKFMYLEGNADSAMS

| Compound | activity [1] | activity [2] |
| --- | --- | --- |
| COc1cc(SC)ccc1C(=O)Nc1nccs1 | 83.3% | 84.3% |
| COn1c(SCc2ccccc2)nc2ccccc2c1=O | 65.3% | 59.9% |
| O=C(CCS(=O)(=O)c1ccccc1)Nc1ccc(-c2nc3ccccc3s2)cc1 | 58% | 42.8% |
| Cc1cc(C(=O)Nc2sc3c(c2C#N)CCC(C)C3)no1 (stereo unspecified) | 58.6% | 52.6% |
| COc1ccc(-c2cc(C(=O)N3CCOCC3)no2)cc1 | 50.8% | 49.9% |
| O=C1c2ccc(Cl)cc2S(=O)(=O)c2cccc(C(=O)N3CCN(c4ccc(Cl)cn4)CC3)c21 | 94.8% | 83.5% |
| O=C1N(c2ccccc2)CCN1c1ccccc1 | 67.2% | 62.8% |
| CCOC(=O)Cc1csc(NC(=O)c2cc3c(s2)CCCC3)n1 | 56.7% | 58.8% |
| CCC(OC(=O)c1ccc(S(C)(=O)=O)c([N+](=O)[O-])c1)C(=O)NC1C2CC3CC(C2)CC1C3 (stereo unspecified) | 79.5% | 97.7% |
| Cc1csc(N/N=C/c2ccccn2)n1 | 59.2% | 69.7% |
| N/C(=N\OC(=O)c1ccc([N+](=O)[O-])cc1Cl)c1ccccn1 | 90.2% | 87.3% |
| COc1ccc(-c2ccc(NC(=O)c3ccco3)cc2)nn1 | 91% | 89.9% |
| O=C(Nc1nc2c(s1)CCCC2)c1ccc(Br)o1 | 73.7% | 88.6% |
| COc1ccc(-c2cc3nc4n(c(=O)c3s2)CCC4)cc1 | 71.1% | 70.4% |
| Cc1ccc(-c2cn3c(=O)cc(C)[nH]c3n2)cc1 | 80.5% | 79.5% |
| C/C(=N\NC(=O)c1ccccc1NC(=O)c1ccc(Cl)cc1)c1ccncc1 | 99.1% | 99% |
| Cc1ccc(/C(N)=N/OC(=O)c2ccc(Cl)cc2Cl)cc1 | 97% | 96.7% |
| COCCn1c(C)cc(C(=O)COC(=O)c2ccc(Cl)c(S(N)(=O)=O)c2)c1C | 52% | 52.4% |
| C#CCN(C[C@@H]1[C@@H](OC(=O)NCc2ccccc2F)[C@@H](OC(=O)NCc2ccccc2F)Cn2c(=O)ccc(=O)n21)S(=O)(=O)c1ccc(C)cc1 | 95% | 93.6% |
| Cn1c(NC(=O)c2ccc(F)cc2)nc2ccccc21 | 45.1% | 57.1% |
| COC(=O)c1sc(NC(=S)NC(=O)c2cccc(C)c2)nc1C | 46.2% | 33.2% |
| O=C(/C=C/Nc1ccccc1F)c1ccc(Br)cc1 | 62.2% | 59.5% |
| O=C(CCl)N1CCCC1c1ccc2c(c1)OCCO2 (stereo unspecified) | 95.6% | 97.8% |
| CC1(C)CC(=O)c2sc(NC(=O)c3cccs3)nc2C1 | 91.9% | 94.2% |
| N/C(Cc1ccc(Cl)cc1)=N\OC(=O)c1ccc2ccccc2c1 | 98.5% | 95% |
| CC1(C)CC(=O)C=C(c2ccc(-c3ccc4[nH]ccc4c3)cc2)C1=O | 67.8% | 64.4% |
| Cc1cc(C)n(-c2ccc(C(=O)Nc3ccc(C)c(S(=O)(=O)N4CCOCC4)c3)cc2)n1 | 63.5% | 24.2% |
| CCn1cc(Cl)c(C(=O)Nc2ccc3c(c2)OCCO3)n1 | 39.5% | 34.1% |
